Results on 9 compounds are retold here after PubChem BioAssay.

The nature of test [1]: optical density shifts of acrAB sulA E. coli – strain DRC41, OD650, 48 h, E. coli filamentation inducer project, primary screen (AID 1152).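 Note: E. coli MC1000 strain DRC41 lacking acrAB efflux pump and sulA.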 Conditions: higher = more signal, called active from +8 up or from −8 down.
Test [2] is described as follows: probe aLefty1 binding on compound microarray – biochemical, small-molecule microarray, 635/667 nm fluorescence, primary screen (AID 1153).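 Note: score merges spot fluorescence with signal-to-noise ratio from the scanned slide images.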 Conditions: higher = more signal.
Test [3] can be described thus: plasmodial surface anion channel blockers, osmotic lysis – cell-based, P. falciparum Indochina, OD700, 1 h, primary screen (AID 1154). The settings on record: P. falciparum Indochina infected RBC osmotic lysis, higher = more signal, called active from +8 up or from −8 down.
Test [4] can be described thus: plasmodial surface anion channel blockers, osmotic lysis – cell-based, P. falciparum Indochina, OD700, 2 h, primary screen (AID 1155).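 Note: lysis reports solute entry through the parasite surface anion channel PSAC.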 Conditions: P. falciparum Indochina infected erythrocytes, higher = more signal, called active from +8 up or from −8 down.
A short description of test [5]: changes in parasitized red cell lysis, either direction – P. falciparum Indochina, OD700, 3 h, PSAC antagonist project, primary screen (AID 1156). Conditions: P. falciparum-infected erythrocytes, osmotic lysis, higher = more signal, called active from +8 up or from −8 down.
Test [6] in a line: plasmodial surface anion channel blockers, osmotic lysis – cell-based, P. falciparum Indochina, OD700, 18 h, primary screen (AID 1157). The settings on record: P. falciparum Indochina infected erythrocytes, osmotic lysis OD700, 18 h; higher = more signal, called active from +8 up or from −8 down.
Test [7] in a line: S6 kinase pathway phospho-S6 level changes – cell-based, A549, cytoblot, luminescence, serum-stimulated, primary screen (AID 1158).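 Note: serum-stimulated A549 lung adenocarcinoma cells; signal is phosphorylated S6 detected by cytoblot immunostaining with HRP secondary.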 The settings on record: 5 h, higher = more signal.
Test [8] has as its target NADPH oxidase 2 (Homo sapiens) (UniProt P04839). The experiment in a line: compounds shifting NOX2 Amplex Red fluorescence – cell-based, HEK293-NOX2, PMA-stimulated, NOX inhibitor project, primary screen (AID 1159). Note: test concentration not given here. The settings on record: 45 min, higher = more signal, called active from +8 up or from −8 down.
Test [9] addresses NADPH oxidase 4 (Homo sapiens) (UniProt Q9NPH5). Briefly: compounds shifting NOX4 Amplex Red fluorescence – cell-based, HEK293-NOX4, tetracycline-induced, NOX inhibitor project, primary screen (AID 1160). Conditions: HEK293-NOX4, Amplex Red H2O2 fluorescence, 45 min; higher = more signal, called active from +8 up or from −8 down.
In test [10] the target is NADPH oxidase 5 (Homo sapiens) (UniProt Q96PH1). The experiment in a line: compounds shifting NOX5 Amplex Red fluorescence – cell-based, HEK293-NOX5, NOX inhibitor project, primary screen (AID 1161). Conditions: HEK293-NOX5, ionomycin, 45 min, higher = more signal.
Test [11] in a line: compound effects on lung adenocarcinoma cell viability – A549, calcein-AM fluorescence, 48 h, basal, profiling panel (AID 1162). Note: test concentration not given here. The settings on record: higher = more signal.
Test [12] can be described thus: compound effects on differentiated 3T3-L1 adipocyte viability – cell-based, 3T3-L1 adipocytes, calcein-AM fluorescence, 48 h, basal, profiling panel (AID 1163). Note: test concentration not given here. Conditions: 3T3-L1 adipocytes viability, higher = more signal.
A short description of test [13]: compound effects on hepatocellular carcinoma cell viability – HepG2, calcein-AM fluorescence, 48 h, basal, profiling panel (AID 1164). Note: test concentration not given here. The settings on record: higher = more signal.
Test [14] can be described thus: compound effects on multiple myeloma cell viability – MM1S, calcein-AM fluorescence, 48 h, basal, profiling panel (AID 1165). Note: test concentration not given here. Conditions: higher = more signal.
Test [15] can be described thus: calcein-AM signal in unstimulated myeloma cells – cell-based, calcein-AM fluorescence, 48 h, PK04 Diversity Set, profiling panel (AID 1166).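 Note: cells grown under basal conditions without added stimulus; test concentration not given here.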 The settings on record: RPMI8226 myeloma viability, higher = more signal.
Test [16] can be described thus: JC-1 mitochondrial signal, unstimulated HepG2 cells – cell-based, JC-1 fluorescence, 24 h, 100 nL compound, profiling panel (AID 1167). Note: test concentration not given here. Conditions: HepG2 mitochondrial potential, higher = more signal.
Test [17] is described as follows: JC-1 mitochondrial signal, unstimulated adipocytes – cell-based, JC-1 fluorescence, 3T3-L1 adipocytes, 24 h, 100 nL compound, profiling panel (AID 1168). Note: test concentration not given here. The settings on record: JC-1 mitochondrial fluorescence, higher = more signal, called active from +8 up or from −8 down.
Test [18] is described as follows: JC-1 mitochondrial signal, unstimulated myeloma cells – cell-based, JC-1 fluorescence, RPMI8226, 24 h, 100 nL compound, profiling panel (AID 1169). Note: test concentration not given here. Conditions: JC-1 mitochondrial potential fluorescence, higher = more signal.
The nature of test [19]: JC-1 mitochondrial signal, unstimulated MM1S myeloma – cell-based, JC-1 fluorescence, 24 h, 100 nL compound, profiling panel (AID 1170). Note: test concentration not given here. The settings on record: MM1S mitochondrial potential, higher = more signal.
The nature of test [20]: resazurin metabolic signal in A549 cells – cell-based, resazurin fluorescence, 24 h, PK04 Diversity Set, profiling panel (AID 1171). Note: test concentration not given here. The settings on record: A549 viability, higher = more signal, called active from +8 up or from −8 down. Background: The colour change of resazurin is a common sign of viable cells or microbes.

The source made the active and inactive calls.

Chain of NADPH oxidase 5 (Homo sapiens) (Q96PH1 whole entry, looked up): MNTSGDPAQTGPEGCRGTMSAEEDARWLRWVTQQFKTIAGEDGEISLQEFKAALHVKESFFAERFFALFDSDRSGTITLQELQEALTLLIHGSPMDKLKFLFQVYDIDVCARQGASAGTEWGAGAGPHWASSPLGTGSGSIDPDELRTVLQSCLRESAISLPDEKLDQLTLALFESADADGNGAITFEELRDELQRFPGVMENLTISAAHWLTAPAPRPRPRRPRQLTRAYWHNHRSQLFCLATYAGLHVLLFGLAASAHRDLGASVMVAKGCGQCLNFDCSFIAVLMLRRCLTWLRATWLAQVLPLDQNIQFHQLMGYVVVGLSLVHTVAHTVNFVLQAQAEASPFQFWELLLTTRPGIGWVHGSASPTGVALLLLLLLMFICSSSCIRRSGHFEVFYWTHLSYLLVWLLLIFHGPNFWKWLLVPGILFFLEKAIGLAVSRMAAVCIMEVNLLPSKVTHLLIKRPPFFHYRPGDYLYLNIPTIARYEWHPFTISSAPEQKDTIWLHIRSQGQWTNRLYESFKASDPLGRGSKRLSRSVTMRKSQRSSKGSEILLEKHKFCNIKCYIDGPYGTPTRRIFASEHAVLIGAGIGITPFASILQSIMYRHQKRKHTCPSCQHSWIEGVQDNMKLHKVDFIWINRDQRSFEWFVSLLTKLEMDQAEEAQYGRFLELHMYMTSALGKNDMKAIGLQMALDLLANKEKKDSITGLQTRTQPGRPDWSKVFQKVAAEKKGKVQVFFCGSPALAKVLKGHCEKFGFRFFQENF
Chain of NADPH oxidase 2 (Homo sapiens) (P04839 whole entry, looked up): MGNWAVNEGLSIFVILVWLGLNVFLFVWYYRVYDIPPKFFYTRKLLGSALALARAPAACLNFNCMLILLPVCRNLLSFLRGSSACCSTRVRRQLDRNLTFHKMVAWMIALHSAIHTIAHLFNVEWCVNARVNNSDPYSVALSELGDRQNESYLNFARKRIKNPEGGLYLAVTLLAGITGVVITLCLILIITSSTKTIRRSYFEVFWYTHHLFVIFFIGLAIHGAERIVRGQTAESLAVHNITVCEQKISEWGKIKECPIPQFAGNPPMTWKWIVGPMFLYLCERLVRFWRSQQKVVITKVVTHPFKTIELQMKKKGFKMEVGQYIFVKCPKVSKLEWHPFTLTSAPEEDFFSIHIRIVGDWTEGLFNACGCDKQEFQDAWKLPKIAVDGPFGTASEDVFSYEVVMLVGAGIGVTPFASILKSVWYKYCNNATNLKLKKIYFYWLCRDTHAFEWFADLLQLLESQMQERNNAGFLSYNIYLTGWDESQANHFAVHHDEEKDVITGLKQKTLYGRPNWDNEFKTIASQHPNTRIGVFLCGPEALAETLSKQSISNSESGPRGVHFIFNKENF
Chain of NADPH oxidase 4 (Homo sapiens) (Q9NPH5 whole entry, looked up): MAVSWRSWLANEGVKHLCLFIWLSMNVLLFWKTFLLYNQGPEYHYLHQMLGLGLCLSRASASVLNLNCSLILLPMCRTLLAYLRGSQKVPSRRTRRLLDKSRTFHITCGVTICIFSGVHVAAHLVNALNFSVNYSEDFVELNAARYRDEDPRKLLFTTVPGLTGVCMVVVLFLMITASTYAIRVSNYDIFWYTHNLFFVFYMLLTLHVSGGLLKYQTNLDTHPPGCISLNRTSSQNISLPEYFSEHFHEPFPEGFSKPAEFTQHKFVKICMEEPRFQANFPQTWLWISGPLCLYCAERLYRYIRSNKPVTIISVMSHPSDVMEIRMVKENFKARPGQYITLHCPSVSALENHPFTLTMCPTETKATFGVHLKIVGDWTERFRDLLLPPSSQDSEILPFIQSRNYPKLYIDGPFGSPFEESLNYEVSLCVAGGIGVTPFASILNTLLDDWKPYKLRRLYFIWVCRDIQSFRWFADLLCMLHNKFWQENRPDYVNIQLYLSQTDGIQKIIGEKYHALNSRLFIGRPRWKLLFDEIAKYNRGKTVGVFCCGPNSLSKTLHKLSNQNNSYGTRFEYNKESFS

For the compound `COc1ccc(C(O)C2C=CC3C(=O)N(C)C(=O)C3N2Nc2ccc([N+](=O)[O-])cc2[N+](=O)[O-])cc1OCc1ccccc1` (stereo not given), the z-score is -1.07 (inactive) in test [1]; -0.686 (inactive) in test [3]; 0.958 (inactive) in [4]; 0.0971 (inactive) in [5]; 0.975 (inactive) in test [6]; -1.21 in test [7]. Further, the z-score in test [8] was 0.0939 (inactive); in test [9], 0.703 (inactive); in test [10], 2.34; in test [11], -0.65; in test [12], -0.861; in test [13] it was 0.166. Further, the z-score in test [14] is 0.106; in [15] it was -0.499; in test [16], -0.475; in [17], -0.74 (inactive); in test [18], 0.0687; in [19], -0.371. For the same compound, the z-score in [20] is -0.682 (inactive). The compound further showed a composite z-score in test [2] of 0.703.
As to `[N-]=[N+]=NCc1ccccc1[C@@H]1OC(c2ccc(OCCCO)cc2)=N[C@]1(Cc1ccccc1)C(=O)NCc1ccccc1`, the z-score in test [1] is 0.251 (inactive); in [3], 18.4 (active); in test [4], 4.26 (inactive); in test [5], 1.52 (inactive); in test [6] it was 0.983 (inactive); in [7], 0.0369. For the same compound, the z-score was -3.27 (inactive) in test [8]; 1.15 (inactive) in test [9]; 0.85 in test [10]; 0.53 in [11]; 0.592 in test [12]; 0.293 in test [13]. The z-score was -0.856 in [14]; -0.0369 in [15]; 0.152 in [16]; 0.594 (inactive) in test [17]; -0.994 in test [18]; -0.921 in test [19]. Further, in test [20], the z-score is 0.267 (inactive). Also, in test [2], the composite z-score was 0.219.
`NCCCC[C@@H]1NC(=O)[C@H]2C[C@@H](C(=O)NCc3ccc(F)cc3)[C@@H](c3ccc(O)cc3)N2C1=O`: the z-score in [1] is -0.495 (inactive); in [3], 2.55 (inactive); in test [4] it was 0.724 (inactive); in test [5] it was -3.15 (inactive); in test [6], 0.302 (inactive); in test [7] it was -0.516. Further, the z-score in test [8] is 0.903 (inactive); in test [9], 0.941 (inactive); in test [10], 0.993; in test [11], -0.494; in test [12], -0.0841; in test [13] it was -0.666. Moreover, the z-score in test [14] is -0.206; in [15] it was 0.307; in test [16] it was -1.64; in test [17], -0.4 (inactive); in test [18], 0.667; in test [19], 0.0192. Further, the z-score in [20] was -0.537 (inactive). Moreover, the composite z-score in test [2] was found to be 0.954.
As to `CCOC(=O)C[C@H]1[C@H](OC(=O)c2ccc(-c3ccccc3)cc2)[C@@H](NC(=O)c2ccc3ccccc3c2)c2cc(OCCCO)ccc2N1C(=O)c1ccccc1`, the z-score in test [1] was -0.966 (inactive); in test [3], 0.398 (inactive); in test [4], 0.134 (inactive); in [5] it was -0.337 (inactive); in test [6], 0.407 (inactive); in test [7], 0.263. The z-score is -2.38 (inactive) in [8]; -1.62 (inactive) in test [9]; -0.532 in test [10]; -0.9 in test [11]; 0.237 in test [12]; -0.307 in test [13]. Also, the z-score was -0.438 in [14]; -0.322 in test [15]; 0.762 in test [16]; -0.0421 (inactive) in test [17]; 0.483 in [18]; -0.108 in test [19]. For the same compound, the z-score in test [20] was 0.231 (inactive). This compound also registered a composite z-score in test [2] of 0.0691.
Consider `CO[C@H]1O[C@H](CO)[C@@H](OC(=O)Nc2ccc3c(c2)OCO3)[C@@H]2OC(=O)[C@@H](Cc3ccccc3)C/C=C/C[C@H](Cc3ccccc3)C(=O)O[C@@H]12`, for which the z-score was 0.239 (inactive) in test [1]; 2.93 (inactive) in [3]; 0.825 (inactive) in [4]; 0.0814 (inactive) in test [5]; 1.09 (inactive) in [6]; 0.401 in test [7]. Moreover, the z-score was -0.895 (inactive) in test [8]; -0.162 (inactive) in test [9]; -1.47 in test [10]; 1.9 in [11]; -2.78 in [12]; 0.843 in test [13]. The z-score was -0.69 in test [14]; -0.197 in test [15]; 0.186 in test [16]; 0.912 (inactive) in test [17]; -0.469 in test [18]; -0.897 in test [19]. Besides, the z-score in [20] is -1.64 (inactive). In [2], this compound registered a composite z-score of 0.12.
For `CCCCN1CC=CC23O[C@@H]4C=CCOC(=O)[C@@H]4[C@H]2C(=O)N(CCO)[C@@H]3C1=O` (stereo not given in full), the z-score was -0.492 (inactive) in [1]; -0.366 (inactive) in [3]; 0.574 (inactive) in [4]; 0.349 (inactive) in [5]; 0.381 (inactive) in test [6]; -0.415 in [7]. The z-score is 1.51 (inactive) in test [8]; 1.08 (inactive) in test [9]; 0.669 in test [10]; 0.0738 in [11]; -0.426 in test [12]; 0.442 in [13]. In addition, the z-score in [14] was -1.05; in [15], 0.342; in test [16], -0.454; in test [17] it was 0.302 (inactive); in test [18], 0.837; in test [19], -0.209. In test [20], the z-score was -0.437 (inactive). In [2], the composite z-score worked out at 0.175.
In the case of `CN1C(=O)[C@]2(CCS(=O)(=O)c3ccccc3)N=C(c3ccc(OCCCO)cc3)O[C@@H]2c2ccccc21`, the z-score in [1] was -1.06 (inactive); in [3], 29.6 (active); in [4] it was 27.2 (active); in test [5] it was 2.49 (inactive); in test [6] it was 1.87 (inactive); in [7], -0.0831. In addition, the z-score in test [8] was 0.276 (inactive); in [9], -0.0954 (inactive); in test [10] it was -1.12; in test [11], -0.189; in test [12], -1.15; in [13], 0.881. Further, the z-score was -2.04 in [14]; -1.77 in test [15]; -0.447 in [16]; -0.466 (inactive) in test [17]; -0.852 in test [18]; 0.48 in [19]. In addition, the z-score in test [20] was -0.015 (inactive). The compound also had a composite z-score in test [2] of 0.18.
As to `C=C(CCCC)C(=O)CC[C@H](OC(=O)c1cccnc1)c1ccc(CO)o1`, the z-score is -0.348 (inactive) in test [1]; 2.21 (inactive) in test [3]; 0.101 (inactive) in [4]; 0.217 (inactive) in test [5]; 0.038 (inactive) in [6]; -0.253 in test [7]. For the same compound, the z-score in [8] was 1.25 (inactive); in test [9], 0.532 (inactive); in test [10], -0.454; in test [11] it was -0.489; in [12] it was -0.175; in test [13] it was 0.0768. In addition, the z-score is 0.187 in [14]; -0.0395 in [15]; -1.48 in test [16]; -0.572 (inactive) in test [17]; -0.577 in test [18]; -0.283 in test [19]. Also, the z-score in test [20] is -0.0291 (inactive). The composite z-score in [2] came out at 0.3.
In the case of `NC(=O)NCC#Cc1ccc2c(c1)[C@]1(C(=O)N2)[C@H](C(=O)Nc2nc3ccccc3s2)[C@H]2C(=O)O[C@H](c3ccccc3)[C@H](c3ccccc3)N2[C@@H]1c1ccc(OCCO)cc1`, the z-score in test [1] was 0.197 (inactive); in test [3], 1.93 (inactive); in test [4], 1.1 (inactive); in test [5], -0.166 (inactive); in test [6], 0.737 (inactive); in [7], 0.169. Besides, the z-score in test [8] is 0.681 (inactive); in [9] it was 0.611 (inactive); in test [10], 0.715; in test [11], -0.163; in test [12], 0.466; in test [13] it was -1.43. Besides, the z-score in test [14] was -0.231; in test [15], -0.349; in test [16] it was -3.18; in test [17], 0.272 (inactive); in test [18], -1.14; in test [19] it was -1.88. The z-score in test [20] was 0.767 (inactive). The composite z-score in [2] was found to be 0.309.
